Several values for one entry are separate records, joined by “and”; a condition that tells them apart may be missing. Equal entries are not always repeated. Out of some 5,500 compounds screened, about 2,000 (36%) were called active. About 18% were inconclusive and are not listed. Cut-off read from the data, not from the text of the source: active = normalized growth mostly below about 0.91 (no sharp cut-off); inconclusive = no clear call, values can overlap the other calls; inactive = mostly above about 0.92. This is one part of the list.
Test: chemical genetic growth profiling, strain panel (AID 1159580);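 note: tested at 20 µM; growth read once vehicle control cultures reached saturation at 30 °C; 1 = growth at the plate median or of vehicle wells; lower values mean less growth of the strain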
Conditions: S. cerevisiae deletion strains, growth OD

Measured: normalized growth

COS(C)(=O)=O
inactive: locus YAL013W, strain DEP1, stronger effect = lower value 1 | locus YAL021C, strain ccr4, stronger effect = lower value 0.997 | locus YAL026C, strain drs2, stronger effect = lower value 1 | locus YAL030W, strain snc1, stronger effect = lower value 0.996 | locus YBL061C, strain skt5, stronger effect = lower value 0.992 | locus YBR009C, strain hhf1, stronger effect = lower value 1 | locus YBR021W, strain FUR4, stronger effect = lower value 1 | locus YBR023C, strain chs3, stronger effect = lower value 0.994 | locus YBR171W, strain sec66, stronger effect = lower value 0.978 | locus YBR229C, strain ROT2, stronger effect = lower value 1.01 | locus YBR231C, strain swc5, stronger effect = lower value 0.969 | locus YBR279W, strain paf1, stronger effect = lower value 1 | locus YCL011C, strain gbp2, stronger effect = lower value 1.02 | locus YCL016C, strain dcc1, stronger effect = lower value 1 | locus YCL029C, strain bik1, stronger effect = lower value 1.02 | locus YCL069W, strain vba3, stronger effect = lower value 1 | locus YCR088W, strain abp1, stronger effect = lower value 0.993 | locus YDL005C, strain med2, stronger effect = lower value 0.979 | locus YDL035C, strain GPR1, stronger effect = lower value 1.02 | locus YDL040C, strain nat1, stronger effect = lower value 0.993 | locus YDL074C, strain BRE1, stronger effect = lower value 0.986 | locus YDL101C, strain DUN1, stronger effect = lower value 1 | locus YDL134C, strain PPH21, stronger effect = lower value 1 | locus YDL185W, strain tfp1, stronger effect = lower value 1.01 | locus YDL192W, strain arf1, stronger effect = lower value 1.01 | locus YDR001C, strain nth1, stronger effect = lower value 0.997 | locus YDR069C, strain doa4, stronger effect = lower value 1.01 | locus YDR101C, strain arx1, stronger effect = lower value 1.01 | locus YDR137W, strain rgp1, stronger effect = lower value 1.02 | locus YDR150W, strain NUM1, stronger effect = lower value 1 | locus YDR159W, strain sac3, stronger effect = lower value 0.944 | locus YDR162C, strain NBP2, stronger effect = lower value 0.993 | locus YDR195W, strain ref2 0.948 | locus YDR297W, strain sur2, stronger effect = lower value 0.982 | locus YDR318W, strain mcm21, stronger effect = lower value 1.03 | locus YDR334W, strain swr1, stronger effect = lower value 0.988 | locus YDR335W, strain msn5, stronger effect = lower value 1 | locus YDR388W, stronger effect = lower value 1.01 | locus YDR392W, strain spt3, stronger effect = lower value 0.947 | locus YDR502C, strain sam2, stronger effect = lower value 0.994 | locus YEL003W, strain gim4, stronger effect = lower value 0.989 | locus YEL037C, strain rad23, stronger effect = lower value 1 | locus YEL061C, strain CIN8 (second series), stronger effect = lower value 0.998 | locus YEL061C, strain CIN8, stronger effect = lower value 1.01 | locus YER015W, strain faa2, stronger effect = lower value 1.02 | locus YER016W, strain bim1, stronger effect = lower value 0.98 | locus YER110C, stronger effect = lower value 1.02 | locus YER111C, strain swi4, stronger effect = lower value 0.998 | locus YER155C, strain BEM2 (second series), stronger effect = lower value 0.976 | locus YER155C, strain BEM2, stronger effect = lower value 1.01 | locus YER167W, strain BCK2, stronger effect = lower value 1.02 | locus YFR010W, strain ubp6, stronger effect = lower value 0.995 | locus YGL078C, strain dbp3, stronger effect = lower value 0.999 | locus YGL086W, strain mad1, stronger effect = lower value 1.02 | locus YGL167C, strain pmr1, stronger effect = lower value 0.997 | locus YGL173C, strain kem1, stronger effect = lower value 1 | locus YGL227W, strain vid30, stronger effect = lower value 0.978 | locus YGL240W, strain doc1, stronger effect = lower value 0.957 | locus YGL248W, strain PDE1, stronger effect = lower value 1 | locus YGL253W, strain hxk2, stronger effect = lower value 1 | locus YGR078C, strain PAC10, stronger effect = lower value 0.986 | locus YGR135W, strain pre9, stronger effect = lower value 0.966 | locus YGR229C, strain SMI1, stronger effect = lower value 0.993 | locus YGR252W, strain gcn5, stronger effect = lower value 1.02 | locus YHR013C, strain ard1, stronger effect = lower value 1 | locus YHR027C, strain rpn1, stronger effect = lower value 0.983 | locus YHR030C, strain SLT2, stronger effect = lower value 1.01 and 1 | locus YHR079C, strain IRE1 (second series), stronger effect = lower value 1.02 | locus YHR079C, strain IRE1, stronger effect = lower value 0.999 | locus YHR094C, strain hxt1, stronger effect = lower value 1.02 | locus YHR129C, strain ARP1, stronger effect = lower value 1.01 | locus YHR142W, strain chs7, stronger effect = lower value 1.01 | locus YHR200W, strain rpn10, stronger effect = lower value 1.02 | locus YIL066C, strain RNR3, stronger effect = lower value 1.04 | locus YIL073C, strain SPO22, stronger effect = lower value 1.09 | locus YIL125W, strain kgd1, stronger effect = lower value 1.02 | locus YIR030C, strain dcg1, stronger effect = lower value 1.02 | locus YJL092W, strain hpr5, stronger effect = lower value 1 | locus YJL095W, strain BCK1 (second series), stronger effect = lower value 0.995 | locus YJL095W, strain BCK1, stronger effect = lower value 1 | locus YJL115W, strain asf1, stronger effect = lower value 0.982 | locus YJL129C, strain trk1, stronger effect = lower value 0.971 | locus YJL134W, strain LCB3, stronger effect = lower value 1.01 | locus YJL154C, strain vps35, stronger effect = lower value 0.988 | locus YJL164C, strain tpk1, stronger effect = lower value 0.996 | locus YJL166W, strain qcr8, stronger effect = lower value 1 | locus YJL168C, strain set2, stronger effect = lower value 1.02 | locus YJL187C, strain SWE1 (second series), stronger effect = lower value 1 | locus YJL187C, strain SWE1, stronger effect = lower value 0.992 | locus YJR043C, strain POL32, stronger effect = lower value 1.03 | locus YJR066W, strain TOR1, stronger effect = lower value 0.974

— PubChem BioAssay AID1159580 (chemical genetic matrix, 2015)
